For test [1], the target named is Solute carrier family 12 member 5 (Homo sapiens) (UniProt Q9H2X9). Description: KCC2 modulators in sodium-free buffer, confirmation, cell-based, HEK293 KCC2, thallium flux, secondary assay (AID 1713). The conditions noted are these: FluoZin2 fluorescence, at 10 µM, active compounds read high.
A short description of the next test: PubChem AID 1714.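 Note: raw slope of fluorescence over initial fluorescence between 10 and 20 s after thallium.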 As to conditions: HEK293-KCC2 + bumetanide/ouabain, thallium flux FluoZin2; at 10 µM; active compounds read high.
A short description of test [2]: thallium flux modulation in parental HEK cells, confirmation, counter-screen for KCC2 modulator project, cell-based, counterscreen 1 (AID 1716;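 active = thallium flux rate significantly above the same plate's solvent-only control wells, beyond their mean plus 3 SD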). The conditions noted are these: HEK293 parental cells, thallium flux FluoZin2, ouabain; at 10 µM; baseline-ratio fluorescence slope, 10–20 s after thallium.
Test [3] deals with Solute carrier family 12 member 5 (Homo sapiens) (UniProt Q9H2X9). Description: KCC2 inhibitors and activators, ouabain retest, confirmation, HEK-KCC2 cells (AID 1717;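 active = thallium flux slope beyond 3 SD from same-plate DMSO control mean in most replicates, usually higher, sometimes lower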;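 note: slope of initial-normalized fluorescence between seconds 10 and 20 after thallium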). As to conditions: HEK293-KCC2, thallium flux FluoZin2 fluorescence, at 10 µM, bidirectional: low = inhibitor, high = activator.
A short description of test [4]: native HEK Tl+ uptake effects, second counter-screen – HEK cells, counterscreen 2, counter-screen for KCC2 modulator project, confirmation (AID 1718;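 active = thallium flux slope above the same plate's solvent-control mean plus 3 SD in both duplicate wells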;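 note: run without ouabain in cells lacking the KCC2 cotransporter; slope of fluorescence scaled to its starting value between 10 and 20 s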). The conditions noted are these: HEK293 parental, thallium flux FluoZin-2 fluorescence slope; at 10 µM.
The target in test [5] is Solute carrier family 12 member 5 (Homo sapiens) (UniProt Q9H2X9). Nature of the test: KCC2 modulators without ouabain present, confirmation, cell-based, HEK293 KCC2, thallium flux, FluoZin2, secondary assay 2 (AID 1715;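 active = thallium flux slope more than 3 SD above or below the plate's solvent-only control mean, mostly below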;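 note: raw slope with 0.1% DMSO as baseline and bumetanide as block control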). As to conditions: HEK293-KCC2, thallium flux FluoZin2 fluorescence; at 10 µM; actives lie on both sides; F/F0 rise rate, 10–20 s post-thallium.

This is one part of the list. Results filed as inconclusive are left out. Values without a mark were called inactive. Active and inactive are the calls of the source.

Chain of Solute carrier family 12 member 5 (Homo sapiens) (Q9H2X9 whole entry, looked up): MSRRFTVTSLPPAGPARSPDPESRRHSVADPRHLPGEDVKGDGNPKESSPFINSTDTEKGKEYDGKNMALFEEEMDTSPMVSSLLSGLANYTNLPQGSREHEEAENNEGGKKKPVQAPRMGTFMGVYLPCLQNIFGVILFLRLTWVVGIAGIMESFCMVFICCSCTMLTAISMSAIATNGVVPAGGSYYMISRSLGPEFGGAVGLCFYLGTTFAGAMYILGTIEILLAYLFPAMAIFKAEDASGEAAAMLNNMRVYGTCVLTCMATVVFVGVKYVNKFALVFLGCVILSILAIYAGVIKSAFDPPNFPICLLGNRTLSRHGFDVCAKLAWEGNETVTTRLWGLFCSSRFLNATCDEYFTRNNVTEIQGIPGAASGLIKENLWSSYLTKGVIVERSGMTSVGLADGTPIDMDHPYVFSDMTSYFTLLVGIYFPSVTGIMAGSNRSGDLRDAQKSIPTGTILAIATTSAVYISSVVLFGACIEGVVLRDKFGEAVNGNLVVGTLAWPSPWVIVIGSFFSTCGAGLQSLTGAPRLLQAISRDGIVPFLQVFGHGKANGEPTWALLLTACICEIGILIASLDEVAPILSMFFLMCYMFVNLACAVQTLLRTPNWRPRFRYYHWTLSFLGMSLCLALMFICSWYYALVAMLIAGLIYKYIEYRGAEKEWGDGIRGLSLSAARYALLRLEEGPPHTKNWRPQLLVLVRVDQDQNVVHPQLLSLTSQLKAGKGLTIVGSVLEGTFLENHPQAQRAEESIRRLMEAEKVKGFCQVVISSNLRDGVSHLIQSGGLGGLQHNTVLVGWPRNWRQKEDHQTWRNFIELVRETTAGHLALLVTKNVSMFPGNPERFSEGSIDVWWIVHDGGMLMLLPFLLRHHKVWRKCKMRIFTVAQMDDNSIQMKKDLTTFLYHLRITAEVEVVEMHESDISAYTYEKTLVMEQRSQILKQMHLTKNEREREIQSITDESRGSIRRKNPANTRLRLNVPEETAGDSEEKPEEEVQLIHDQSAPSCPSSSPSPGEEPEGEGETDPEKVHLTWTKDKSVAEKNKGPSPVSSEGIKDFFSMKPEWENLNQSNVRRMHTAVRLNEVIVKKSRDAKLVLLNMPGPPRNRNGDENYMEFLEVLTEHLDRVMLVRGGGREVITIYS

Turning to `COc1ccc(Cl)cc1C(=O)NNC(=S)NC(=O)/C=C/c1ccco1`, the normalised thallium flux (F/F0 slope) in test [1] was 0.0165. In addition, the normalized thallium flux in “PubChem AID 1714” was 0.0479 (active). Besides, the thallium flux rate (normalised fluorescence) in test [2] is 0.0367 (active). Besides, in test [3], the raw Tl+ flux slope (below DMSO = inhibition, above = activation) is 0.0379 (active). The thallium flux slope in test [4] is 0.0335 (active).

With `CC(=O)NC(=S)NNC(=O)c1ccc(Br)cc1`, the normalised thallium flux (F/F0 slope) in test [1] was 0.00779. Besides, the figures for the normalized thallium flux (in the test “PubChem AID 1714”; in test [5]) were 0.0133 (active) and 0.0358, respectively. Moreover, in test [2], the thallium flux rate (normalised fluorescence) is 0.0158 (active). Moreover, the thallium flux slope in test [4] was 0.0176 (active).

On to `Fc1ccc(COc2cccc(-c3n[nH]c(=S)o3)c2)cc1`, for which, in test [1], the normalised thallium flux (F/F0 slope) was 0.0171. The normalized thallium flux in the test “PubChem AID 1714” was 0.101 (active). The thallium flux rate (normalised fluorescence) in test [2] is 0.0348 (active). For the same compound, the raw Tl+ flux slope (below DMSO = inhibition, above = activation) in test [3] was 0.042 (active). Besides, the thallium flux slope in test [4] is 0.0338 (active).

Regarding `COC(=O)c1sc(NC(=S)NC(=O)c2ccc(C)cc2)nc1C`, the normalised thallium flux (F/F0 slope) in test [1] is 0.0256 (active). Moreover, the normalized thallium flux in “PubChem AID 1714” is 0.104 (active). The thallium flux rate (normalised fluorescence) in test [2] is 0.0618 (active). Further, in test [3], the raw Tl+ flux slope (below DMSO = inhibition, above = activation) was 0.0617 (active). The thallium flux slope in test [4] was 0.0234 (active).

Turning to `O=C(Cc1csc(Nc2nc(=S)[nH]c3ccccc23)n1)NCCCN1CCN(c2cccc(Cl)c2)CC1`, in test [1], the normalised thallium flux (F/F0 slope) was 0.0134 (active). The normalized thallium flux in the test “PubChem AID 1714” is 0.0417 (active); in test [5], 0.0374. The raw Tl+ flux slope (below DMSO = inhibition, above = activation) in test [3] was 0.0417 (active). In addition, the thallium flux slope in test [4] is 0.0172 (active).

Regarding `COc1ccccc1N1CCN(C(=O)CSc2ncnc3c2cnn3-c2ccc(C)c(C)c2)CC1`, the normalised thallium flux (F/F0 slope) in test [1] was 0.00591. Moreover, the results for the normalized thallium flux (in the test “PubChem AID 1714”; in test [5]) were 0.00504 and 0.029, respectively. In test [3], the raw Tl+ flux slope (below DMSO = inhibition, above = activation) was 0.0176. The thallium flux slope in test [4] was 0.0103.

On to `Cc1cc(C(=O)NNC(=S)Nc2ccccc2C)cs1`, for which the normalised thallium flux (F/F0 slope) in test [1] was 0.00983. Also, the normalized thallium flux in “PubChem AID 1714” was 0.0117 (active); in test [5], 0.0323. In addition, the raw Tl+ flux slope (below DMSO = inhibition, above = activation) in test [3] was 0.0239. Moreover, the thallium flux slope in test [4] was 0.0109.

For the compound `CCCCC(CC)CNC(=O)C(=O)C1C(=O)Nc2ccccc21` (configuration not stated), in test [1], the normalised thallium flux (F/F0 slope) is 0.0112. For the same compound, the normalized thallium flux was 0.0356 (active) in the test “PubChem AID 1714” and 0.0322 in test [5]. Further, in test [3], the raw Tl+ flux slope (below DMSO = inhibition, above = activation) was 0.0309 (active). In addition, the thallium flux slope in test [4] was 0.0126.

With `O=C(Nc1ccn(Cc2ccccc2)n1)c1cccc(F)c1`, the normalised thallium flux (F/F0 slope) in test [1] is 0.00622. In addition, in “PubChem AID 1714”, the normalized thallium flux was 0.00499. Further, the thallium flux rate (normalised fluorescence) in test [2] was 0.00698. The raw Tl+ flux slope (below DMSO = inhibition, above = activation) in test [3] is 0.017 (active). For the same compound, the thallium flux slope in test [4] was 0.00931.

Regarding `Cn1c(C(=O)NCCc2ccsc2)cc2c(=O)n(C)c3ccccc3c21`, in test [1], the normalised thallium flux (F/F0 slope) was 0.00557. The normalized thallium flux in the test “PubChem AID 1714” is 0.00386. The raw Tl+ flux slope (below DMSO = inhibition, above = activation) in test [3] is 0.0126 (active). Also, in test [4], the thallium flux slope was 0.00931.

As to `CCCCn1c(=S)[nH]c2ncccc2c1=O`, the normalised thallium flux (F/F0 slope) in test [1] was 0.0429 (active). For the same compound, the normalized thallium flux in the test “PubChem AID 1714” was 0.12 (active). Also, the raw Tl+ flux slope (below DMSO = inhibition, above = activation) in test [3] was 0.0884 (active). The thallium flux slope in test [4] was 0.0266 (active).

Regarding `COCCn1c(C)cc(C(=O)CSc2ncnc3sc4c(c23)CCC4)c1C`, the normalised thallium flux (F/F0 slope) in test [1] is 0.0102. Further, the normalized thallium flux is 0.013 (active) in the test “PubChem AID 1714” and 0.0342 in test [5]. For the same compound, the thallium flux slope in test [4] was 0.0112.

On to `CCCCn1c(SCC(=O)NCC2CCCO2)nc2ccc(N3CCOCC3)cc2c1=O` (configuration not stated), for which the normalised thallium flux (F/F0 slope) in test [1] is 0.0177. In addition, the normalized thallium flux in “PubChem AID 1714” is 0.0198 (active). Moreover, the thallium flux rate (normalised fluorescence) in test [2] is 0.0094 (active). Also, in test [3], the raw Tl+ flux slope (below DMSO = inhibition, above = activation) was 0.0187 (active). For the same compound, the thallium flux slope in test [4] is 0.013 (active).

`O=C(CNCc1cccs1)Nc1cc(S(=O)(=O)N2CCCC2)ccc1Cl`: the normalised thallium flux (F/F0 slope) in test [1] is 0.00507. Moreover, the values for the normalized thallium flux (in “PubChem AID 1714”; in test [5]) were 0.00419 and 0.0229 (active), respectively. Besides, in test [3], the raw Tl+ flux slope (below DMSO = inhibition, above = activation) was 0.0155 (active). Besides, the thallium flux slope in test [4] was 0.0101.

The record behind these values is PubChem BioAssay.
